The source of these data is PubChem BioAssay AID651711 (Broad Institute, 2012).

“And” between values parts separate entries of the source, which are not always exact repeats. Equal entries are not always repeated. Screen size: about 350,000 compounds; about 180 (0.051%) were called active. Shown is part of a subset that was picked to be rich in actives. Unmarked numbers belong to inactive results.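 How the source made its calls: active means mean replicate inhibition above about 25%, with every replicate also reaching it (limit read from the data, passing the limit was not always enough); inconclusive means only one of those two criteria met; inactive means neither criterion met.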

Usually inhibition stands for the relative decrease from the control value, in per cent.

For this assay, the target named is Protein disulfide-isomerase A6 (Homo sapiens) (UniProt Q15084). As to the kind of experiment: ERp5 (PDIA6) reductase activity blockers – biochemical, turbidity, absorbance 650 nm, single point, primary screen (AID 651711). To be noted: ERp5 insulin aggregation, 90 min, at 9.99 µM, active compounds read high.
Protein disulfide-isomerase A6 (Homo sapiens), sequence (Q15084 whole entry, looked up): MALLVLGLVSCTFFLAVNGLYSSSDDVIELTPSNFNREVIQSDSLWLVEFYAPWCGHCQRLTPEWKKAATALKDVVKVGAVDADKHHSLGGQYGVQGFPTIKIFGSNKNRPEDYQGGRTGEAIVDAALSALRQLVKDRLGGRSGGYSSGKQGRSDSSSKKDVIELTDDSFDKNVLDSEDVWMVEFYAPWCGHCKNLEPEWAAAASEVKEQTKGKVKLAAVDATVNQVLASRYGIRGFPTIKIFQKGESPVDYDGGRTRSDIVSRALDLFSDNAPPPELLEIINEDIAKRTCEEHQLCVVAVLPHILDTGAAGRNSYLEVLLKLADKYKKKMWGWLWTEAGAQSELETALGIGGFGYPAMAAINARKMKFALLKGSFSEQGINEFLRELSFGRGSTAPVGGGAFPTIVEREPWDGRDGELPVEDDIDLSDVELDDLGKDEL
In the case of `COc1ccc(NC(=O)N(C)C[C@@H]2Oc3ccc(NS(=O)(=O)c4ccc(OC)cc4)cc3CC(=O)N([C@H](C)CO)C[C@H]2C)cc1`, the inhibition was 8.49%. In the case of `C[C@@H]1CN([C@H](C)CO)C(=O)Cc2cc(NC(=O)Nc3cccc4ccccc34)ccc2O[C@@H]1CN(C)Cc1ccc(C(F)(F)F)cc1` it was 60% (active). Regarding `C[C@@H]1CN([C@H](C)CO)C(=O)Cc2cc(NC(=O)Nc3cccc4ccccc34)ccc2O[C@H]1CN(C)C(=O)Nc1ccc2c(c1)OCO2`, the inhibition is -12.4%. As for `CC(C)C#Cc1cnc2c(c1)C(=O)N([C@H](C)CO)C[C@@H](C)[C@H](CN(C)Cc1ccccc1)O2`, the inhibition was -2.64%.

With `COc1ccc2c3c([nH]c2c1)[C@H](CO)N(Cc1ccccc1Cl)CC31CN(C(=O)C2CC2)C1`, the inhibition was 32% (active). As for `CN(C)CC(=O)Nc1ccc2c(c1)[C@H]1C[C@H](CC(=O)NCc3ccccn3)O[C@@H](CO)[C@H]1O2`, the inhibition was -3.52%.

In the case of `COc1ccc2c3c(n(C)c2c1)[C@@H](CO)N(CC1CC1)CC31CCN(C(=O)c2ccc3c(c2)OCO3)CC1`, the inhibition was -0.398%. Then `CO[C@H]1CN(C)C(=O)c2cc(NC(=O)C3CCC3)ccc2OC[C@H](C)N(CC2CCCCC2)C[C@@H]1C`, with -3.58%; and `COCC(=O)Nc1ccc2c(c1)C(=O)N(C)[C@@H]1CC[C@H](CC(=O)NCC3CC3)O[C@@H]1CO2`, with 7.57%; and `C[C@@H]1CN([C@@H](C)CO)C(=O)CCCn2cc(nn2)CO[C@@H]1CN(C)Cc1ccccc1C(=O)O`, with 1.73%.

Take `COc1ccc2c3c(n(C)c2c1)[C@@H](CO)NCC31CCN(CC2CCCC2)CC1`: the inhibition was 1.66%. For the compound `N#C[C@@H]1[C@H](c2ccccc2-c2ccc(F)cc2)[C@@H](CO)N1c1ncc(-c2ccccc2)s1`, the inhibition is 3.09%. In the case of `O=C(C[C@H]1CC[C@H]2[C@@H](COC[C@@H](O)CN2CC2CCCC2)O1)NCC1CC1` it was 5.23%; in that of `CC(C)NC(=O)N[C@H]1CC[C@H](CC(=O)N2CCCCC2)O[C@@H]1CO`, 3.34%; in that of `O=C1CN(Cc2ccc(F)cc2)C[C@H]2[C@@H](c3ccc(Br)cc3)[C@H](CO)N12`, 4.49%. In the case of `O=C(NCC[C@@H]1CC[C@@H](NS(=O)(=O)c2cccc(F)c2)[C@H](CO)O1)C1CC1` it was -3.52%; in that of `CCCN1C[C@@H](C)[C@@H](OC)CN(C)C(=O)c2ccc(NC(=O)CC(F)(F)F)cc2OC[C@H]1C`, 9.49%.

In the case of `C[C@@H]1CN([C@@H](C)CO)S(=O)(=O)c2ccc(C#CC(C)(C)O)cc2O[C@H]1CN(C)C(=O)CN(C)C`, the inhibition was -0.244%. Then `COc1ccc2c3c(n(C)c2c1)[C@@H](CO)N(CC1CC1)CC31CN(C(=O)c2cccc(F)c2)C1`, with -2.91%; and `COc1ccc(-c2ccc([C@@H]3[C@@H](C#N)N(C(=O)C4CCCCC4)[C@H]3CO)cc2)cc1`, with -2.17%; and `CO[C@@H]1CN(C)C(=O)c2cc(NS(=O)(=O)CC(F)(F)F)ccc2OC[C@H](C)N(C)C[C@H]1C`, with 1.29%.

On to `CC=Cc1ccc2n(c1=O)C[C@H]1[C@H](CO)[C@@H](C(=O)NCC3CC3)N(Cc3nccs3)[C@@H]21` (mixture of isomers), for which the inhibition was -2.63%. Then `CC(C)NC(=O)N(C)C[C@H]1Oc2c(NC(=O)Nc3ccc(F)cc3)cccc2C(=O)N([C@@H](C)CO)C[C@@H]1C`, with 0.87%. For the compound `CNC(=O)C[C@@H]1CC[C@@H]2[C@@H](COc3ccc(NC(=O)Nc4ccccc4OC)cc3C(=O)N2C)O1`, the inhibition is 5.92%. In the case of `C[C@H](CO)N1C[C@H](C)[C@H](CN(C)S(=O)(=O)c2cccc(F)c2)OCc2cnnn2CCCC1=O` it was -5.61%; in that of `CC(C)NC(=O)N1[C@H](C#N)[C@H](c2ccc(C#CC3CCCCC3)cc2)[C@H]1CO`, -0.752%; in that of `CCCNC(=O)N1C[C@H](C)[C@@H](OC)CN(C)C(=O)c2ccc(NC(=O)CC)cc2OC[C@@H]1C`, 7.86%. On to `COc1ccc2c3c(n(C)c2c1)[C@@H](CO)N(C(=O)CN1CCOCC1)CC31CN(C(=O)CC2CC2)C1`, for which the inhibition is -0.576%. Consider `O=C(C[C@@H]1CC[C@H](NC(=O)NC2CCCCC2)[C@H](CO)O1)NCc1ccc(F)cc1`, for which the inhibition is -0.201%. `O=C(N[C@@H]1CC[C@@H](CC(=O)N2CCc3ccccc3C2)O[C@H]1CO)C1CCC1`: the inhibition is -0.402%.

For `CCCNC(=O)N(C)C[C@H]1Oc2cc(C#C[C@@H](C)O)ccc2S(=O)(=O)N([C@H](C)CO)C[C@H]1C`, the inhibition was -12.1%. Then `O=C(NC1CCC1)[C@H]1[C@H](CO)[C@H]2Cn3c(ccc(-c4ccccc4)c3=O)[C@@H]1N2Cc1cocn1`, with -0.224%; and `COc1ccc(S(=O)(=O)Nc2ccc3c(c2)C(=O)N([C@@H](C)CO)C[C@H](C)[C@H](CN(C)Cc2ccc(C(=O)O)cc2)O3)cc1`, with 4.86%. Take `C[C@H](CO)N1C[C@H](C)[C@H](CN(C)Cc2ccc(Oc3ccccc3)cc2)Oc2c(NC(=O)CCCCCC(=O)Nc3ccccc3N)cccc2C1=O`: the inhibition was 1.76%. Turning to `CN1C(=O)c2cc(NC(=O)C3CCOCC3)ccc2OC[C@H]2O[C@@H](CC(=O)NCC3CCCCC3)CC[C@@H]21`, the inhibition was -1.95%. In the case of `Cc1[nH]c2ccccc2c1CC(=O)Nc1ccc(Nc2cccnc2)c(-c2cccc(Cl)c2)c1`, the inhibition was -5.11%.

As for `CCC(=O)Nc1ccc2c(c1)OC[C@H](C)N(C(=O)c1ccccc1F)C[C@@H](C)[C@H](OC)CN(C)C2=O`, the inhibition was 12.1%.

`COC(=O)[C@@H]1[C@@H](CO)[C@@H]2Cn3c(ccc(-c4ccc(OC)cc4)c3=O)[C@@H]2N1S(C)(=O)=O`: the inhibition is 4.09%. In the case of `COCC(=O)N1C[C@@H]2[C@H](c3ccccc31)[C@@H](CO)N2C(=O)C1CC1` it was -1.61%; in that of `COc1ccc2c3c([nH]c2c1)[C@@H](CO)N(Cc1ccccc1F)CC31CN(C(=O)C2CC2)C1`, 5.63%. Turning to `C[C@@H]1CN([C@H](C)CO)C(=O)c2cc(-c3cncnc3)cnc2O[C@@H]1CN(C)Cc1ccc(Oc2ccccc2)cc1`, the inhibition was -1.07% and -77.5%. In the case of `COCC#Cc1ccc([C@H]2[C@H](CO)N3C(=O)CN(C(=O)Nc4ccccc4F)C[C@@H]23)cc1` it was 3.85%. In the case of `COCC#Cc1ccc([C@@H]2[C@@H](CO)N3C(=O)CN(C(=O)C4CCCC4)C[C@@H]23)cc1` it was 0.681%; in that of `Cc1noc(C)c1S(=O)(=O)Nc1ccc2c(c1)C(=O)N([C@H](C)CO)C[C@H](C)[C@H](CN(C)S(C)(=O)=O)OCCCC[C@H](C)O2`, -0.161%; in that of `O=C(Nc1cccc(F)c1)N1CC(=O)N2[C@H](C1)[C@H](c1ccc(-c3ccccc3F)cc1)[C@@H]2CO`, -0.993%. `COc1ccc(Br)cc1/C=N/Nc1ccc(S(=O)(=O)Nc2ccccc2C(=O)O)cc1[N+](=O)[O-]`: the inhibition is -6.38%.

For `C[C@H]1CN([C@@H](C)CO)C(=O)c2cc(Br)cnc2O[C@@H]1CN(C)C(=O)c1ccccc1`, the inhibition was -13%.

`COC(=O)[C@]12C[C@H](CC(=O)NCc3ccccc3)C(=O)N(CCC3=CCCCC3)C1=C[C@H](C(C)(C)C)O[C@@H]2C`: the inhibition was 15.6%. Take `CCCNC(=O)N(C)C[C@H]1Oc2cc(-c3ccncc3)ccc2S(=O)(=O)N([C@H](C)CO)C[C@@H]1C`: the inhibition is 1.24%. In the case of `CO[C@@H]1CN(C)C(=O)c2cc(NC(=O)C3CCOCC3)ccc2OC[C@H](C)N(Cc2cccnc2)C[C@H]1C` it was 7.73%; in that of `C[C@H](CO)N1C[C@H](C)[C@@H](CN(C)C(=O)Cc2ccncc2)Oc2ncc(C3=CCCCC3)cc2C1=O`, 4.38%; in that of `Cc1ccc(S(=O)(=O)Nc2ccc3c(c2)C(=O)N([C@H](C)CO)C[C@H](C)[C@@H](CN(C)S(=O)(=O)c2cccs2)O3)cc1`, 3.96%. In the case of `C/C=C/c1ccc([C@H]2[C@@H](CO)N(C(=O)NCCC)[C@H]2CN(C)C(C)=O)cc1` it was 5.18%. Then `Cc1noc(C)c1S(=O)(=O)N(C)C[C@H]1Oc2ccc(NS(=O)(=O)c3cccs3)cc2C(=O)N([C@H](C)CO)C[C@H]1C`, with -0.984%; and `Cc1noc(C)c1NC(=O)N(C)C[C@@H]1Oc2ccc(NC(=O)C3CC3)cc2C(=O)N([C@H](C)CO)C[C@@H]1C`, with 7.46%.

Take `Cc1ccc(S(=O)(=O)Nc2ccc3c(c2)C(=O)N([C@@H](C)CO)C[C@H](C)[C@H](CN(C)C(=O)Nc2ccc(C(F)(F)F)cc2)O3)cc1`: the inhibition is -3.11%. Turning to `C[C@@H]1CN([C@H](C)CO)C(=O)c2cc(NC(=O)CCCN(C)C)ccc2O[C@@H](C)CCCCO[C@@H]1CN(C)Cc1ccncc1`, the inhibition was -3.78%. In the case of `C[C@@H]1CN([C@@H](C)CO)C(=O)Cc2cc(NC(=O)Nc3cccc4ccccc34)ccc2O[C@H]1CN(C)S(=O)(=O)c1ccc(Cl)cc1`, the inhibition was -3.03%. Take `Cc1ccccc1S(=O)(=O)N[C@@H]1CC[C@H](CCn2cc(-c3ccc(F)cc3)nn2)O[C@@H]1CO`: the inhibition was 0.302%. As for `O=C(NCC[C@H]1CC[C@@H](NC(=O)C2CCCC2)[C@@H](CO)O1)c1cc(Cl)cc(Cl)c1`, the inhibition is -0.154%. In the case of `Cc1ccc(-c2ccccc2[C@H]2[C@@H](C#N)N(c3ncc(-c4ccccc4)s3)[C@@H]2CO)cc1` it was -0.798%.
